Data on 55 molecules can be found in paper PMC4336329 (PLoS ONE, 2015).

The whole screen tested about 310,000 compounds, of which about 14,000 (4.5%) showed an effect of 50% or more. Effects have a minus sign here. This is one part of a sample in which strong results are shown more often than they occur.
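Further: peak tail current of the secondary pulse compared with the same well before compound.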

Chain of human ether-à-go-go-related gene (hERG) potassium channel (Q12809 whole entry, looked up): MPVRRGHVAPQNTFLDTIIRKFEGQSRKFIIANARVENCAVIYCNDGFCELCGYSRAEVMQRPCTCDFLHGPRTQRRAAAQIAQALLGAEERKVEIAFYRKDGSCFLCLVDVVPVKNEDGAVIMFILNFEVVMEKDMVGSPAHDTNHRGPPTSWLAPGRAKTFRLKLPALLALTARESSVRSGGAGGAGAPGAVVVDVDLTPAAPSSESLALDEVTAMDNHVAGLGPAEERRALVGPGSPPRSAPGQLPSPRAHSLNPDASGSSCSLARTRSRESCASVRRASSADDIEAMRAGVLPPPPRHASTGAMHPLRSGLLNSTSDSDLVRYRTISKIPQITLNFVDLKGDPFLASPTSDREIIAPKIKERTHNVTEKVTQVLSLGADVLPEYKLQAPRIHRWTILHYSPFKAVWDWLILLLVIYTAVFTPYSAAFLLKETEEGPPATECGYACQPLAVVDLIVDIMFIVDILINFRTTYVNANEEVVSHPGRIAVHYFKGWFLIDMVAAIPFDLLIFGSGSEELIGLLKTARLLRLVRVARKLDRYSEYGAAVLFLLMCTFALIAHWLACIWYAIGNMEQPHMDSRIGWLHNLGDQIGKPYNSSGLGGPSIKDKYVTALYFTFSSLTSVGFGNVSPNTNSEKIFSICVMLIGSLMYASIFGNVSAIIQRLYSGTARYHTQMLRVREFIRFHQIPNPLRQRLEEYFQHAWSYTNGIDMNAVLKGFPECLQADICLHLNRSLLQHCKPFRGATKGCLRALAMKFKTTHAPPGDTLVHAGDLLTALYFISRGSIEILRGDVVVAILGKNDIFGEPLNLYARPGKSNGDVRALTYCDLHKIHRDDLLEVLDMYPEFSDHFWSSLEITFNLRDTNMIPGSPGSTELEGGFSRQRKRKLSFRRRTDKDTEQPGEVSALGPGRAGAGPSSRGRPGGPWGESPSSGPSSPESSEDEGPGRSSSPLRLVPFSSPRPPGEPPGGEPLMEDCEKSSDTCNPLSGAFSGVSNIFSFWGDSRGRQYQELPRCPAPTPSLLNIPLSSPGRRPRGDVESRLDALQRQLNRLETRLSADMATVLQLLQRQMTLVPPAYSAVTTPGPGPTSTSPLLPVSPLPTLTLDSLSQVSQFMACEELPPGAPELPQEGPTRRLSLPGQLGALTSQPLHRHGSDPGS

This test addresses human ether-à-go-go-related gene (hERG) potassium channel (human, UniProt Q12809). In words: primary screen, population patch clamp on CHO cells stably expressing hERG; higher = less effect of the substance.
As to `CCOc1ccc(OCCN2CCCCC2)cc1.O=C(O)C(=O)O`, the “hERG current change (%, negative = inhibition) at 10uM” value is recorded as -21.7%.

Consider `CCc1ccc2c(CN3CCc4cc(OC)c(OC)cc4C3)cc(=O)oc2c1`, for which the “hERG current change (%, negative = inhibition) at 10uM” value is -66%. As to `CC1=C(C(=O)N2CCCC(N3CCN(c4cccc(C(F)(F)F)c4)CC3)C2)OCCO1` (stereo not shown), the “hERG current change (%, negative = inhibition) at 10uM” value was -17.9%. As to `COc1ccccc1C1CCN(Cc2ccc3ccccc3c2)CC1`, the “hERG current change (%, negative = inhibition) at 10uM” value is reported as -75%. Regarding `N#Cc1cn(-c2ccccc2)nc1-c1ccc2c(c1)OCCO2`, the “hERG current change (%, negative = inhibition) at 10uM” value is 11.8%. Consider `CN1CCC(N(C)C(=O)c2sc3cc(F)ccc3c2Cl)CC1`, for which the “hERG current change (%, negative = inhibition) at 10uM” value came out at -47.9%. On to `COc1ccc(C(=O)Nc2cc([N+](=O)[O-])ccc2N2CCN(C)CC2)cc1`, for which the “hERG current change (%, negative = inhibition) at 10uM” value was -30.3%. As for `CCOC(=O)NC(=O)CSc1ccc2ccccc2n1`, the figure is 14%; as for `CC(O)[C@H]1CNC(=O)C(=O)N1CCc1cccc(F)c1` (stereo partly shown), 21%; as for `COc1ccc(CC(=O)NNC(=O)CN(C)S(=O)(=O)c2ccc(Cl)cc2)cc1OC`, 0.252%. With `Cc1cccn2c(=O)c(/C=C(\C#N)S(=O)(=O)c3ccccc3)c(N3CCN(c4ccccc4)CC3)nc12`, the “hERG current change (%, negative = inhibition) at 10uM” value was found to be 9.12%. Consider `Cc1cnc(NC(=O)CSc2nnc(-c3cccs3)n2C)s1`, for which the “hERG current change (%, negative = inhibition) at 10uM” value is -59.4%. Regarding `Cc1ccccc1C(=O)N1CCN(c2ccc([N+](=O)[O-])c(N3CCOCC3)c2)CC1`, the “hERG current change (%, negative = inhibition) at 10uM” value is -16.3%.

In the case of `O=c1[nH]c(CN2CCc3ccccc3C2)nc2ccccc12`, the “hERG current change (%, negative = inhibition) at 10uM” value is reported as 5.47%. On to `O=C(COc1cccnc1[N+](=O)[O-])Nc1ccc2c(c1)OCO2`, for which the “hERG current change (%, negative = inhibition) at 10uM” value is 6.1%.

Take `COc1ccccc1C(=O)Nc1ccnn1C1CCN(CC2CC=CCC2)CC1` (stereo not shown): the “hERG current change (%, negative = inhibition) at 10uM” value is recorded as -82.3%. In the case of `CCN1CCN(c2ccc(S(=O)(=O)N3CCCCC3)cc2NC(=O)C(C)Oc2ccc(F)cc2)CC1` (stereo not shown), the “hERG current change (%, negative = inhibition) at 10uM” value was -72.7%. With `COc1ccc(N2CCN(S(=O)(=O)c3ccc4c(c3)N(C(C)=O)CCO4)CC2)cc1`, the “hERG current change (%, negative = inhibition) at 10uM” value is on record as -18.4%. For the molecule `COc1ccc(NC(=O)NNC(=O)COc2ccc3cc(Br)ccc3c2)cc1OC`, the “hERG current change (%, negative = inhibition) at 10uM” value is 5.68%.

For the molecule `N#CC1=C(N)N(c2ccccc2Sc2ccccc2)C(=O)C1`, the “hERG current change (%, negative = inhibition) at 10uM” value was 3.4%.

As to `O=C(Nc1cccc(S(=O)(=O)N2CCCCC2)c1)Nc1ccc(Cl)cc1Cl`, the “hERG current change (%, negative = inhibition) at 10uM” value came out at 7.77%.

Consider `Cc1cccc(C)c1NC(=O)CSc1nnc(C)c(=O)[nH]1`, for which the “hERG current change (%, negative = inhibition) at 10uM” value is reported as 15.1%.

As for `Cc1cc2c(cc1C)NC(=O)CC(C(F)(F)C(F)(F)C(F)(F)F)=N2`, the “hERG current change (%, negative = inhibition) at 10uM” value amounted to 9.6%. In the case of `CC1CN(C2=NC(=O)/C(=C/c3ccncc3)S2)CC(C)O1` (stereo not shown), the “hERG current change (%, negative = inhibition) at 10uM” value is given as -14.5%. Turning to `COc1ccc(C[C@@H]2CN3C(=NC[C@@H]3C)N2C[C@H](C)NC(=O)CCC2CCCCC2)cc1`, the “hERG current change (%, negative = inhibition) at 10uM” value was -67.4%. On to `Cn1c(=O)c2c(nc(CN3CCN(C(=O)c4ccco4)CC3)n2Cc2ccc(F)cc2)n(C)c1=O`, for which the “hERG current change (%, negative = inhibition) at 10uM” value turned out to be -44.8%. For `COC(=O)C(NS(=O)(=O)c1ccc(NC(C)=O)cc1)C(C)C` (stereo not shown), the “hERG current change (%, negative = inhibition) at 10uM” value was -0.58%. Take `Cc1cc(C(C)(C)C)ccc1OCCOCCN1CCCC1`: the “hERG current change (%, negative = inhibition) at 10uM” value is given as -44.5%. For `CCc1nc(N2CCN(C(=O)c3ccco3)CC2)c(C#N)c2c1COC(C)(C)C2`, the “hERG current change (%, negative = inhibition) at 10uM” value was -52.1%. As to `O=C(OCC(=O)c1ccc([N+](=O)[O-])cc1)/C(=C\c1ccc(Cl)cc1)NC(=O)c1ccccc1`, the “hERG current change (%, negative = inhibition) at 10uM” value was -64.4%. In the case of `N#Cc1ccccc1OCCCNC1CCCC1.O=C(O)C(=O)O`, the “hERG current change (%, negative = inhibition) at 10uM” value came out at -11.5%. As for `Cc1ccc(-n2nc(C)c3c(C)c(CCC(=O)O)c(C)nc32)cc1`, the figure is 12.6%. In the case of `Cc1ccc(C(=O)O/N=C\c2ccc(N3CCCCC3)c([N+](=O)[O-])c2)cc1`, the “hERG current change (%, negative = inhibition) at 10uM” value worked out at 12.8%. For `O=C(Nc1ccc(F)cc1)c1cc(S(=O)(=O)N2CCOCC2)cs1`, the “hERG current change (%, negative = inhibition) at 10uM” value is reported as -11%.

On to `O=C(c1cc2c(s1)CCC2)N1C(=O)c2ccccc2S1(=O)=O`, for which the “hERG current change (%, negative = inhibition) at 10uM” value worked out at 12.9%. As for `COc1ccc(CNC(=O)c2c(C)cc(=O)oc2C)cc1`, the figure is -26.8%; as for `Cn1c(SCC(=O)NCc2ccco2)nnc1-c1cccs1`, 3.45%.

With `O=C(c1cccc(F)c1)N1CCN(Cc2ccco2)CC1`, the “hERG current change (%, negative = inhibition) at 10uM” value was 4.78%.

As for `O=c1cc(CSc2nnc(Nc3ccccc3)s2)nc2sccn12`, the “hERG current change (%, negative = inhibition) at 10uM” value is on record as -27.6%.

In the case of `COc1cccc(NC(=O)Cc2cccs2)c1`, the “hERG current change (%, negative = inhibition) at 10uM” value came out at 14.4%. For `N#Cc1ccc(OCC(=O)N2CCN(c3ccc(C(F)(F)F)cn3)CC2)cc1`, the “hERG current change (%, negative = inhibition) at 10uM” value was -54.7%. For the molecule `CCOC(=O)C1(CCc2ccccc2)CCN(CC(O)CO)CC1` (stereo not shown), the “hERG current change (%, negative = inhibition) at 10uM” value was -40.3%.

As for `O=C(c1cc(-c2ccccn2)nc2ccc(Cl)cc12)N1CCN(CCc2ccccc2)CC1`, the “hERG current change (%, negative = inhibition) at 10uM” value is 6.73%. `CN1CCN(C(=O)c2cc3sc4ccccc4c3s2)CC1`: the “hERG current change (%, negative = inhibition) at 10uM” value worked out at -15.5%. In the case of `CCOC(=O)c1nn(-c2ccc(C)cc2)c(=O)cc1OCC(=O)Nc1cc(C)ccc1OC`, the “hERG current change (%, negative = inhibition) at 10uM” value is given as -2.12%.

With `OCCC1CN(Cc2cccc(-c3ccco3)c2)CCN1Cc1ccsc1` (stereo not shown), the “hERG current change (%, negative = inhibition) at 10uM” value was -71.6%.

As for `O=C(c1ccc(Cl)c(S(=O)(=O)N2CCCCC2)c1)N1CCCCC1`, the “hERG current change (%, negative = inhibition) at 10uM” value came out at -31.7%. For `O=C(Nc1cnn(Cc2ccc(Cl)cc2)c1)c1ccc([N+](=O)[O-])cc1`, the “hERG current change (%, negative = inhibition) at 10uM” value is -31.4%. Under `CCOC(=O)C1(CCOC)CCN(Cc2ccc(C3CCCCO3)s2)CC1` (stereo not shown) stands -21.4%; under `CCn1c(SCC(=O)Nc2nonc2C)nnc1-c1ccoc1C`, -1.18%. On to `O=C(CSc1nc2ccccc2c(=O)n1-c1ccccc1Cl)Nc1cccc(S(=O)(=O)N2CCOCC2)c1`, for which the “hERG current change (%, negative = inhibition) at 10uM” value stood at -6.76%.

Turning to `CC1=NN(C(N)=S)C(=O)C1N=Nc1cccc(Cl)c1` (stereo not shown), the “hERG current change (%, negative = inhibition) at 10uM” value came to 17.2%.

As to `CN1CCN(CC(=O)Nc2ccc([N+](=O)[O-])cc2C(=O)c2ccccc2)CC1`, the “hERG current change (%, negative = inhibition) at 10uM” value is -84.6%.

For the molecule `CS(=O)(=O)N(CC(=O)N1CCOCC1)Cc1ccc(Cl)cc1`, the “hERG current change (%, negative = inhibition) at 10uM” value stood at 4.67%. Turning to `O=C(NC(c1ccccc1)C(Cl)(Cl)Cl)c1ccccc1` (stereo not shown), the “hERG current change (%, negative = inhibition) at 10uM” value was found to be -11.3%.
